Experimental data from PubChem BioAssay AID1159580 (chemical genetic matrix, 2015).
Values joined by “and” are separate entries in the source; they are usually repeats but may differ in a detail not shown here. Identical values can stand only once. About 2,000 (36%) of roughly 5,500 compounds were called active. Roughly 18% stayed inconclusive and do not appear here. Cut-off read from the data, not from the text of the source: active = normalized growth mostly below about 0.91 (no sharp cut-off); inconclusive = no clear call, values can overlap the other calls; inactive = mostly above about 0.92. The list shows a part of the results.

Assay: chemical genetic growth profiling, strain panel (AID 1159580);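 note: tested at 20 µM; growth read once vehicle control cultures reached saturation at 30 °C; 1 = growth at the plate median or of vehicle wells; lower values mean less growth of the strain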
Details: S. cerevisiae deletion strains, growth OD

Measured: normalized growth

COc1cc2c(cc1OC)-c1cc3ccc(OC)c(OC)c3c[n+]1CC2
inactive: locus YAL013W, strain DEP1, stronger effect = lower value 0.993 | locus YAL021C, strain ccr4, stronger effect = lower value 0.988 | locus YAL026C, strain drs2, stronger effect = lower value 0.987 | locus YAL030W, strain snc1, stronger effect = lower value 0.988 | locus YBL061C, strain skt5, stronger effect = lower value 0.988 | locus YBR009C, strain hhf1, stronger effect = lower value 0.984 | locus YBR021W, strain FUR4, stronger effect = lower value 0.977 and 1.02 | locus YBR023C, strain chs3, stronger effect = lower value 0.983 | locus YBR171W, strain sec66, stronger effect = lower value 0.971 | locus YBR229C, strain ROT2, stronger effect = lower value 0.979 and 1 | locus YBR231C, strain swc5, stronger effect = lower value 0.981 | locus YBR279W, strain paf1, stronger effect = lower value 0.979 | locus YCL011C, strain gbp2, stronger effect = lower value 0.991 | locus YCL016C, strain dcc1, stronger effect = lower value 0.978 | locus YCL029C, strain bik1, stronger effect = lower value 0.991 and 1.01 | locus YCL061C, strain MRC1, stronger effect = lower value 0.989 | locus YCL069W, strain vba3, stronger effect = lower value 0.988 | locus YCR088W, strain abp1, stronger effect = lower value 0.98 | locus YDL005C, strain med2, stronger effect = lower value 0.975 | locus YDL035C, strain GPR1, stronger effect = lower value 1.1 and 0.985 | locus YDL040C, strain nat1, stronger effect = lower value 0.988 | locus YDL074C, strain BRE1, stronger effect = lower value 1.05 and 1.02 | locus YDL101C, strain DUN1, stronger effect = lower value 0.982 and 1.03 | locus YDL134C, strain PPH21, stronger effect = lower value 0.989 and 0.983 | locus YDL185W, strain tfp1, stronger effect = lower value 0.988 and 1.03 | locus YDL192W, strain arf1, stronger effect = lower value 0.991 and 1.01 | locus YDR001C, strain nth1, stronger effect = lower value 0.982 | locus YDR069C, strain doa4, stronger effect = lower value 0.976 | locus YDR101C, strain arx1, stronger effect = lower value 0.985 and 1.02 | locus YDR137W, strain rgp1, stronger effect = lower value 0.97 | locus YDR150W, strain NUM1, stronger effect = lower value 0.992 and 1.01 | locus YDR159W, strain sac3, stronger effect = lower value 0.999 | locus YDR162C, strain NBP2, stronger effect = lower value 1.01 and 1 | locus YDR195W, strain ref2 0.921 | locus YDR297W, strain sur2, stronger effect = lower value 0.984 | locus YDR318W, strain mcm21, stronger effect = lower value 0.987 and 1.01 | locus YDR334W, strain swr1, stronger effect = lower value 0.986 | locus YDR335W, strain msn5, stronger effect = lower value 0.99 | locus YDR388W, stronger effect = lower value 0.99 and 1.02 | locus YDR392W, strain spt3, stronger effect = lower value 1.01 | locus YDR502C, strain sam2, stronger effect = lower value 0.985 and 1.01 | locus YEL003W, strain gim4, stronger effect = lower value 0.99 | locus YEL037C, strain rad23, stronger effect = lower value 0.987 | locus YEL061C, strain CIN8 (second series), stronger effect = lower value 0.967 | locus YEL061C, strain CIN8, stronger effect = lower value 0.99 and 1.01 | locus YER015W, strain faa2, stronger effect = lower value 0.989 | locus YER016W, strain bim1, stronger effect = lower value 0.987 | locus YER110C, stronger effect = lower value 0.983 and 1.02 | locus YER111C, strain swi4, stronger effect = lower value 0.97 | locus YER155C, strain BEM2 (second series), stronger effect = lower value 0.909 | locus YER155C, strain BEM2, stronger effect = lower value 0.994 and 1.01 | locus YER167W, strain BCK2, stronger effect = lower value 0.977 and 0.997 | locus YFR010W, strain ubp6, stronger effect = lower value 0.969 | locus YGL078C, strain dbp3, stronger effect = lower value 0.991 and 1.01 | locus YGL086W, strain mad1, stronger effect = lower value 0.952 and 0.998 | locus YGL167C, strain pmr1, stronger effect = lower value 0.981 | locus YGL173C, strain kem1, stronger effect = lower value 0.98 | locus YGL227W, strain vid30, stronger effect = lower value 0.974 | locus YGL240W, strain doc1, stronger effect = lower value 0.969 | locus YGL248W, strain PDE1, stronger effect = lower value 0.983 and 1.02 | locus YGL253W, strain hxk2, stronger effect = lower value 0.996 | locus YGR078C, strain PAC10, stronger effect = lower value 1.01 | locus YGR135W, strain pre9, stronger effect = lower value 1 and 1.01 | locus YGR229C, strain SMI1, stronger effect = lower value 1.02 | locus YGR252W, strain gcn5, stronger effect = lower value 0.952 and 1.02 | locus YHR013C, strain ard1, stronger effect = lower value 0.966 | locus YHR027C, strain rpn1, stronger effect = lower value 0.975 | locus YHR030C, strain SLT2, stronger effect = lower value 0.989 and 1.04 and 1 | locus YHR079C, strain IRE1 (second series), stronger effect = lower value 0.991 and 1.02 | locus YHR079C, strain IRE1, stronger effect = lower value 1.03 | locus YHR094C, strain hxt1, stronger effect = lower value 0.991 and 1.02 | locus YHR129C, strain ARP1, stronger effect = lower value 0.987 and 1.01 | locus YHR142W, strain chs7, stronger effect = lower value 1.02 | locus YHR200W, strain rpn10, stronger effect = lower value 0.987 and 1 | locus YIL066C, strain RNR3, stronger effect = lower value 0.973 and 0.985 | locus YIL073C, strain SPO22, stronger effect = lower value 0.95 and 1.04 | locus YIL125W, strain kgd1, stronger effect = lower value 0.996 and 1.01 | locus YIR030C, strain dcg1, stronger effect = lower value 0.989 and 1.01 | locus YJL092W, strain hpr5, stronger effect = lower value 0.979 | locus YJL095W, strain BCK1 (second series), stronger effect = lower value 0.973 | locus YJL095W, strain BCK1, stronger effect = lower value 1 and 1.02 and 1.05 | locus YJL115W, strain asf1, stronger effect = lower value 0.975 | locus YJL129C, strain trk1, stronger effect = lower value 0.96 | locus YJL134W, strain LCB3, stronger effect = lower value 0.97 and 1 | locus YJL154C, strain vps35, stronger effect = lower value 0.98 | locus YJL164C, strain tpk1, stronger effect = lower value 0.98 | locus YJL166W, strain qcr8, stronger effect = lower value 0.974 | locus YJL168C, strain set2, stronger effect = lower value 0.989 and 1.02 | locus YJL187C, strain SWE1 (second series), stronger effect = lower value 0.997 and 1.05 | locus YJR043C, strain POL32, stronger effect = lower value 0.998 and 0.991 | locus YJR066W, strain TOR1, stronger effect = lower value 0.965
